Only a sample is shown.
aSyn 5UTR act = Activators via SNCA 5'UTR binding, MLPCN; activity score, % (tested at 7.5 µM), hits read low; alpha-synuclein 5'UTR reporter, activators screen; 300,000 tested, 7.1% active; in the data active = activity score below about -60%
Starred values were filed as active, the others as inactive.

SMILES	aSyn 5UTR act
COc1nc(-c2ccccc2)ccc1-c1noc(C)n1	-112*
COc1ccc(C(=O)/C=C/c2ccccc2)c(OC)c1	-277*
O=S(=O)(Nc1ccc2c(c1)OCCO2)c1cccs1	-91*
CC(=O)c1ccc(NC(=O)CSc2nc(N)c3cc4c(nc3n2)CCCC4)cc1	-79*
CCOC(=O)C1=C(C)C/C(=N\NC(=O)c2ccccc2O)CC1	-79*
CCOC(=O)c1c(C)[nH]c(C(=O)N/N=C\c2ccccc2O)c1C	87
Nc1c(S(=O)(=O)c2cccc(Cl)c2)c2nc3ccccc3nc2n1/N=C/c1ccc(O)c(O)c1	89
CC1(C)Cc2c(c(N3CCOCC3)nc3snc(N)c23)CO1	-169*
CC(C)C(=O)Nc1cccc(NC(=O)c2cc3ccccc3o2)c1	-108*
COc1ccc2c(=O)c3ccccc3oc2c1	-147*
Cc1ccc(O)c(NC(=O)c2cc(-c3ccc(F)cc3)on2)c1	-147*
Cc1cc(/C=C(/C#N)C(=O)Nc2ccccc2)c(C)n1-c1cccnc1	-160*
COc1cccc(-c2nc(-c3ccc(NC(=O)c4cccs4)cc3)no2)c1	-154*
COc1ccccc1N1CCN(C2=Nc3cccc4cccc2c34)CC1	-181*
Cc1cc(N/N=C/c2c(O)ccc3ccccc23)nc(-c2ccccc2O)n1	72
O=C(OCn1ncc(Br)c(Br)c1=O)c1c(F)cccc1F	61
O=C(CSC1=NCCS1)Nc1nc2ccccc2s1	-154*
COc1ccccc1-c1cc(C(F)(F)F)nc(S(=O)(=O)CCCC(=O)Nc2cc(C)on2)n1	-65*
COc1ccc(/C=C2\SC(=S)N(CCCC(=O)N3CCOCC3)C2=O)cc1	56
N#C/C(=C\c1cccs1)Sc1nc2ccccc2s1	-68*
Cc1cccc2cc(/C=N/Nc3ccc(C(=O)O)cc3)c(Cl)nc12	-197*
Cc1ccc(NC(=O)N2CCc3ccccc3C2)c(C)c1	-76*
Cc1nc(NC(=O)c2ccccc2)sc1-c1csc(Nc2ccc(Cl)cc2)n1	-65*
COc1ccc(OC)c(Nc2nc(-c3sc(NC(=O)CC(C)C)nc3C)cs2)c1	58
Cc1cc(C(=O)CSc2nnnn2C)c(C)n1-c1cccc(F)c1	-131*
SMILES	aSyn 5UTR act
O=C(N=C1c2ccccc2CN1c1ccccc1)c1cccc([N+](=O)[O-])c1	-123*
CCOc1ccc2nc(N3CCOCC3)nc(C)c2c1	-178*
O=C(NC1CCCCC1)c1cc2cc(Br)ccc2o1	-138*
CCS(=O)(=O)Nc1cccc(-c2nc3cccnc3s2)c1	-62*
Cn1cccc1CNC(=O)Nc1ccc(Cl)c(Cl)c1	-212*
Cc1cc(=O)[nH]c(N=N/C(=N/Nc2ccc(O)cc2)c2ccccc2)n1	-100*
O=[N+]([O-])c1ccc(-c2nc3ccc([N+](=O)[O-])cc3[nH]2)cc1	-143*
CCOC(=O)c1c(Cc2ccccc2)c[nH]c1C	-75*
Cc1cc(N)n(-c2nc3ccccc3s2)n1	-157*
Cc1cc(C(=O)COC(=O)c2ccc3c(c2)OCO3)c(C)n1Cc1cccs1	-65*
Cc1ccc(-c2nc3ccccc3[nH]2)cc1NC(=S)NC(=O)c1ccccc1Br	-67*
Cc1ccc(C(=O)Nc2ccc(CN3CCS(=O)(=O)CC3)cc2)cc1C	-78*
CN(C)S(=O)(=O)c1cccc(NC(=O)COC(=O)c2cc3ccccc3oc2=O)c1	-105*
CCCCCCC(=O)Nc1ccc(Cl)cn1	-88*
CCN(CC)S(=O)(=O)c1cc(OC)ccc1N=Nc1ccc(O)c2ncccc12	59
COc1ccc(-n2nc3c(c2NC(=O)COc2ccccc2)CS(=O)(=O)C3)cc1	-76*
O=C(CCSc1ccccc1)Nc1ccccc1Br	-91*
CCc1ccc(-c2nc(CSCC(=O)NC3CC3)c(C)o2)cc1	71
CCN(CC)C(=O)CCCOc1ccc(Cl)cc1Cl	-96*
CN1CCN(/N=C/c2ccc(-c3ccc([N+](=O)[O-])cc3Cl)o2)CC1	-104*
CCN1CCN(Cc2ccc(OCc3ccccc3)c(OC)c2)CC1	-90*
Cc1ccc(N=Nc2c(O)n(CN3CCOCC3)c3ccccc23)cc1	-116*
COc1ccc(C(NC(C)=O)c2cc(Cl)c3cccnc3c2O)cc1 (configuration not stated)	76
COc1ccc(NC(=O)c2onc(C)c2Cl)cc1	-124*
Cc1nnc(NCCc2ccccc2)c2ccccc12	-86*
SMILES	aSyn 5UTR act
CC(C)(C)n1nc2c(c1NC(=O)c1cc([N+](=O)[O-])ccc1Cl)CS(=O)(=O)C2	-95*
COc1ccc(-c2cnc3c(-c4ccc(F)cc4)cnn3c2N)cc1	-241*
Cc1cccn2c(=O)c3cc(C(=O)N4CCCCC4)sc3nc12	-64*
Cc1cccc(C(=O)Nc2nnc(SCC(=O)NC3CC3)s2)c1	-66*
O=C(OCC(=O)c1c[nH]c2ccccc12)C1=COCCO1	-143*
COCCN(CCOC)c1ncnc2c1cnn2-c1ccc(Cl)cc1	-139*
COc1cccc(NC(=O)Nc2ccc3c(c2)OCO3)c1	-111*
Cc1ccc(C(=O)Nc2cccc(C(F)(F)F)c2)cc1Nc1ncnc2nc[nH]c12	78
COC(=O)c1ccc(-c2ccc(/C=N/N3C(=O)C4C5C=CC(CC5)C4C3=O)o2)cc1 (configuration not stated)	-191*
CCOC(=O)c1c(C)nc2sc(C(=O)Nc3ccccc3)c(N)c2c1-c1ccc(OC)cc1	-191*
Nc1nc(CSc2nc3ccccc3[nH]2)cs1	-76*
C=CCn1c(O)c(N=NC(=S)Nc2ccc(OC)c(Cl)c2)c2ccccc21	61
Cc1cc(C)n2nc(-c3cccc(Br)c3)cc2n1	-114*
O=C(/C=C/c1ccccc1Cl)Nc1cccc(S(=O)(=O)NC2=NCCCCC2)c1	-82*
COc1ccc(C(=O)Cc2nnc(C)s2)cc1	-99*
Cc1cccc(Nc2nnc(SCC3CCCCO3)s2)c1 (configuration not stated)	-184*
O=c1[nH]cnc(O)c1N=Nc1ccccc1	-71*
Cc1cccc(OCC(=O)Nc2cccc3nsnc23)c1	-82*
Cc1ccc(/C=N/Nc2ccc(C(=O)O)cc2)o1	-70*
CN1Cc2cc(C(=O)c3cc(Cl)cc(CSc4ncccn4)c3O)cnc2NC1=O	79
Cc1ccc(NC(=S)Nc2cccc3cnccc23)cc1	-102*
CCOC(=O)Nc1nnc(-c2ccc(OC)cc2)s1	-65*
CCOC(=O)c1csc(NC(=O)c2ccccc2)n1	-158*
CCN(CC)c1ccc(C2Nc3cccc4cccc(c34)N2)cc1	-171*
CCOc1ccc2nc(NC(=O)c3ccccn3)sc2c1	80
O=c1c2ccc([N+](=O)[O-])c3cccc(c32)c2nc3ccccc3n12	79
COC(=O)c1cc(NC(=O)/C=C/c2ccccc2)ccc1O	-141*
